This is an account of results in ChEMBL document CHEMBL4513216, “Probing the Open Global Health Chemical Diversity Library for Multistage-Active Starting Points for Next-Generation Antimalarials” (ACS Infect Dis, 2020).

Molecules are shown by their SMILES. About 8,600 (12%) of roughly 69,000 compounds showed an effect of 50% or more. The full list was thinned out, with strong results kept by preference.

In the assay the test system is Plasmodium berghei. The assay can be described thus: Screen against P. berghei liver stage (PbLuc), transformed with Luciferase, at 10uM. It counts as functional, HepG2. As to conditions: tested at 10 uM.
Turning to `COCC1N(C(=O)Nc2ccccc2)C2CCC1(O)CC2` (configuration not stated), the INHIBITION came to 8.61%.
The result for `COCCN1CCN(C(=O)C(c2cccc(F)c2)N(C)C)CC1` (configuration not stated) reads 41.5%; that for `Cn1c(=O)n(C)c2cc(NS(=O)(=O)Cc3ccccc3)ccc21`, 2.03%.
For `CCS(=O)(=O)NC[C@]12COC[C@H]1CN(Cc1ccccn1)C2`, the INHIBITION is reported as 4.27%.
As to `CSc1ncc(C(=O)N2C[C@@H]3CC[C@H]2CN(Cc2ccccc2)C3)cn1`, the INHIBITION was -9.76%.
The result for `CC(=O)N1CCCN(Cc2cc(F)cc(Br)c2)CC1` reads 33.4%; that for `O=C(c1ccc(COc2ccccc2Cl)o1)N1N=CCC1(O)C(F)(F)F` (configuration not stated), 4.66%; that for `CCc1noc(C(C)N2CCN(CC)CC2)n1` (configuration not stated), -54.6%.
The same measure for `COc1ccc(OC2CCN(c3ccncc3)CC2)cc1`: 55.1%; for `O=C(C1CN(c2ncc(F)cn2)CC12CCOCC2)N1CC=CC1` (configuration not stated): 37.8%.
The same measure for `Cc1nc(C2CCCN(C(=O)c3ccc(N4CCCC4)nn3)C2)no1` (configuration not stated): -19.4%.
As for `N#Cc1ccc(OC2CCN(C(=O)COCC3CCCO3)CC2)cc1` (configuration not stated), the INHIBITION is -13.9%.
The result for `FC(F)(F)c1ccc(CNC[C@H]2COCc3nc4cccnc4n32)cc1` reads 39.3%; that for `Cc1nc(-c2ccccc2)nc2c1CCN(Cc1nccn1C)CC2`, 75.6%.
As to `CC(C)CCC(=O)NCC(=O)N1CCCCCC1c1ccco1` (configuration not stated), the INHIBITION is reported as 19.3%.
The result for `CC(=O)N(Cc1noc(C)n1)C1CCN(Cc2cc(C)on2)C1` (configuration not stated) reads -6.62%; that for `CN(C)c1cc(CNC(=O)Nc2nccs2)ccn1`, -0.219%; that for `O=C(c1cc[nH]n1)N1CCOCC2(C1)CN(c1ccccc1)C(=O)CO2` (configuration not stated), -14.2%.
The same measure for `CCc1nc(C2CCCN(C(=O)c3ccc(O)nc3)C2)no1` (configuration not stated): 43.2%; for `Cc1cnc(N2CCC3(CC(=O)N(Cc4csc(C)n4)C3)C2)nc1` (configuration not stated): 54.7%; for `Cn1c(Cn2ccnc2)nnc1C1CCN(C(=O)c2ccccn2)CC1`: 5.41%.
Take `CCOCC1CN(C(=O)c2cc(C)oc2C)Cc2c1cnn2C` (configuration not stated): the INHIBITION was found to be 36.2%.
The same measure for `Cc1ccccc1Cc1nc(CSc2nnc(N)n2C2CC2)no1`: 67.8%; for `COc1ccc(CN2CCC(C(N)=O)C2)c(Br)c1OC` (configuration not stated): -0.87%; for `Cc1nn(C)c2cn(CC(=O)NC3CCSCC3)nc12`: 19.8%.
Regarding `Fc1ccc(CN2CCC(c3n[nH]c4nccnc34)CC2)cc1F`, the INHIBITION was determined as 35.3%.
The same measure for `Cc1csc(CN2C[C@H](NC(=O)C3CCOCC3)[C@@H](C(C)C)C2)n1`: 42.5%; for `CC(C)Nc1ncnc2c1CCNCC2`: 43.8%; for `O=c1n(CCNc2cccc3ccccc23)nc2ccccn12`: 65.2%.
Regarding `Cc1noc(CN(Cc2cccs2)C2CC2)n1`, the INHIBITION is listed as 47.3%.
Consider `Cc1nc(CN2CCCC(NCc3ccc4ccccc4c3)C2)no1` (configuration not stated), for which the INHIBITION came to 41.5%.
The same measure for `COc1ccc(F)cc1NC(=O)NCC1(CN2CCOCC2)CC1`: 28.15%; for `CC(=O)N1CCN(CCNS(=O)(=O)c2ccc(C)c(F)c2)CC1`: -3.95%.
With `CC(=O)NCc1nnc2n1CCN(c1nc(C)nc3sccc13)CC2`, the INHIBITION came to 55%.
The same measure for `CC(=O)N1CCCCC[C@@H]2[C@@H]1[C@H](c1cccc(F)c1)CN2C(=O)C1CC1`: 35.85%; for `CC(C(=O)NCCN1CCN(C)CC1)n1cncn1` (configuration not stated): 34.7%; for `N#Cc1ccc(CN2CCc3sccc3C2)c(F)c1`: 4.95%.
The result for `CCCC(=O)N1CCC(Cc2ccccc2-c2ccccc2)(C(N)=O)C1` (configuration not stated) reads -31%; that for `COc1cccc2ccc(CN3CCN(c4ncccc4C)CC3)nc12`, 61.1%.
Turning to `CN1CCC/C1=N\S(=O)(=O)c1ccc(NC(=O)c2ccco2)cc1`, the INHIBITION came to -67.3%.
The result for `Cc1noc(C)c1-c1ccnc(C2CCNCC2)c1` reads 67.7%; that for `c1cnc(N2CCCC3(COCCN(CC4CC4)C3)C2)nc1` (configuration not stated), -6.23%.
`c1ccc2nc(N3CCCC3)c(NCc3nnc4n3CCC4)nc2c1`: the INHIBITION is listed as 16.1%.
On to `Clc1ccc2oc(C3CCN(Cc4nc(C5CC5)no4)CC3)nc2c1`, for which the INHIBITION was found to be 42.6%.
Regarding `CCN(CC)c1nc(O)cc(C(C)n2ncc3ccccc3c2=O)n1` (configuration not stated), the INHIBITION was 0.45%.
The result for `CCn1cc(-c2cc(C(F)(F)F)nc(NC3CCCC3)n2)c(C)n1` reads 68.7%.
`O=C1CC(NS(=O)(=O)NCc2ccccc2)CN1c1ccccc1Cl` (configuration not stated): the INHIBITION is 55%.
The result for `CNC(=O)C1CN(C(=O)Cc2ccc(OC)cc2)Cc2cn(C)nc21` (configuration not stated) reads -6.51%.
The same measure for `N#CC1(C(=O)N2CCN(Cc3cscn3)CC2)CCCCC1`: 25.6%; for `Cc1nn(C)c(C)c1C1CCCN1Cc1cccc(C(N)=O)c1` (configuration not stated): 5.37%.
With `CCN(Cc1noc(CC(C)C)n1)Cc1ccccc1OCC(=O)O`, the INHIBITION came to 11.8%.
In the case of `CSCCCN1C[C@H](NC(=O)c2ccc(CO)cc2)[C@@H](C2CC2)C1`, the INHIBITION is listed as 0.72%.
